# HSP90 inh: HSP90 refolding inhibition in rabbit reticulocyte lysate | luciferase refolding luminescence, 3 h | inhibition, % at 5.6 µM | hit rate 0.91% among 290,000 | AID 1789;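 active = inhibition above the screen-wide mean plus 3 SD, computed separately per campaign, cut at about 16% in these data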;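 also: inhibitors lower the luminescence because luciferase stays unfolded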
# HSF1 inh: HSF1 inhibition. NIH3T3-HGL HSE-luciferase, MG132-induced, luminescence 8 h; stronger effect = lower value. activity change, negative = inhibition, % at 7.5 µM (by protocol). hit rate 0.77% among 300,000. AID 2098;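 active = more than half of replicate wells show activity change below -50%, luminescence cut by over half; inconclusive = some wells, but at most half, below -50%; inactive = no replicate well below -50%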;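 also: luciferase reports HSF-1 transcriptional activity via heat shock element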
# HSF-1 act: increases HSF-1 driven luciferase reporter signal. NIH3T3-HGL HSF-1 luciferase reporter, MG132, 8 h; 100% = twice DMSO control signal. activation, % at 9 µM. hit rate 1.7% among 300,000;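 active = mean replicate activation of at least 50% with a set share of replicates each reaching 50%; inconclusive = only one of those two conditions met; inactive = mean below 50% and too few replicates reaching it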
# dFosB act: mouse delta FosB homodimer activation; P13346; purified delta FosB, TAMRA-CDK5 oligo fluorescence polarization; percent of positive-control signal above neutral wells; activation, % at 25 µM; hit rate 0.99% among 340,000; AID 493131;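 active = mean activation above about 17%, with every replicate also reaching it, limit read from the data, passing the limit was not always enough; inconclusive = only one of the two conditions met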
# Platelet DG rel: modulates dense granule release in human platelets | AID 1663 | human platelet-rich plasma, SFLLRN dense granule ATP release, luminescence | hit rate 0.22% among 300,000 | inhibition, %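 (compounds screened at 7.5 µM in platelet-rich plasma)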;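 active = mean replicate score, as percent of positive control, at or above 50; inconclusive = mean below 50 but at least one replicate at or above 50; inactive = mean and every replicate below 50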
# MPTP inh: permeability transition pore inhibition; AID 602449; inhibition, % at 10 µM; isolated mouse mitochondria, Ca2+ swelling absorbance, 30 min; hit rate 1.4% among 360,000;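 active = inhibition of 50% or more, scaled per plate between neutral and stimulator controls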
# HSP90 inh confirm: confirmation of HSP90 inhibitors | shares compounds with HSP90 inh | rabbit reticulocyte lysate, luciferase refolding luminescence, 3 h | inhibition, % at 5.9 µM | hit rate 64% among 2,300 | AID 1846; in the data active = inhibition above about 18%
# luciferase ctr: firefly luciferase inhibition, HSP90 counter-screen. purified native firefly luciferase, luminescence. hit rate 48% among 2,300. inhibition, % at 5.9 µM. AID 1847. shares compounds with HSP90 inh;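 active = inhibition above the mean inhibition of all tested sample wells plus 3 SD, cut at about 10% in these data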
# Target sequence (P08659 whole entry, looked up): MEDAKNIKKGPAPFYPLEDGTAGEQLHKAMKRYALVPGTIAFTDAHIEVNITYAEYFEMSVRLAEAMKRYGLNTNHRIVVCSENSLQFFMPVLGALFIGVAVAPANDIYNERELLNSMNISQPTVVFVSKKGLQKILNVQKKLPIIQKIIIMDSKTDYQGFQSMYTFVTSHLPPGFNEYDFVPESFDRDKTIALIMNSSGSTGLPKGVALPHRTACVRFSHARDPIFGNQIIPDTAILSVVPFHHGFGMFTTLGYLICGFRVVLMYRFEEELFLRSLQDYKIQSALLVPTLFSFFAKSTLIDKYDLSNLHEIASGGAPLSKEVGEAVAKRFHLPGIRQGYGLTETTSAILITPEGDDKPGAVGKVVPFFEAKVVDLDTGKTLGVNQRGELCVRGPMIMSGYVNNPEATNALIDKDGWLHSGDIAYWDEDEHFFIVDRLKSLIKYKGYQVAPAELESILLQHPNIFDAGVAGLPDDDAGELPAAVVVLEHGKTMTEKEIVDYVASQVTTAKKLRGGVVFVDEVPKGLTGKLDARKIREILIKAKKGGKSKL
# Numbers stand for hits; n = inactive; u = inconclusive; x = no result shown. Only some compounds are listed: those with a hit (about 4.9% of all), similar ones and a draw of the others.
SMILES,HSP90 inh,HSF1 inh,HSF-1 act,dFosB act,Platelet DG rel,MPTP inh,HSP90 inh confirm,luciferase ctr
COc1ccccc1NC(=O)Cn1cnc2sc(C(=O)Nc3cc(OC)c(OC)c(OC)c3)c(C)c2c1=O,n,n,n,n,n,n,x,x
Cn1cccc1C(=O)NC(=O)COC(=O)C12CC3CC(CC(O)(C3)C1)C2,42.8,-60.9,n,n,n,n,53.7,44.2
CN(C)c1ccc(C2C3CCCc4ccccc4C3=NN2C)cc1 (configuration not stated),n,n,n,n,n,n,x,x
CCCc1nnc(NC(=O)CCC(=O)NCc2ccc(OC)cc2)s1,n,n,n,n,n,n,x,x
CC(=O)N(Cc1ccc(F)cc1)C1=C(NCCc2ccccc2)C(=O)c2ccccc2C1=O,47.6,n,n,n,n,n,n,n
Cc1cc(/C=c2/sc3nc4ccccc4n3c2=O)c(C)n1-c1ccccn1,60.2,-91.4,n,n,n,n,89.8,81.0
COc1ccc(NC(=O)/C(C#N)=C\c2ccc(-c3cccc(C(=O)O)c3C)o2)cc1,31.8,n,n,n,n,n,28.1,n
Cc1ccc(-c2noc(-c3ccccc3F)n2)cc1,n,n,n,n,n,n,x,x
Cc1c(C(=O)Nc2ccccc2)cn2c(nc3ccccc32)c1C#N,35.2,n,n,n,n,n,n,n
CC1CCCN(C(=O)c2cccc(S(=O)(=O)N3CCCC3)c2)C1 (configuration not stated),x,x,x,n,x,n,x,x
Cc1ccsc1/C=N/Nc1ccc(C(=O)O)cc1,68.3,n,n,n,n,n,80.5,77.1
S=C(N/N=C1\CCc2ccccc21)NC1CCCCC1,25.7,-55.1,n,n,n,n,34.0,n
COc1cc(SC)ccc1C(=O)Nc1ccccn1,18.4,n,n,n,n,n,46.8,38.3
O=C(Nc1ccc(N2CCCC(O)C2)cc1)c1snc2c(=O)[nH]cnc12 (configuration not stated),18.6,n,n,n,n,n,n,n
CC(C)(C)C(=O)Nc1ccc(NC(=O)c2ccco2)nc1,91.4,-90.9,n,n,n,n,88.8,83.7
Cc1ccc(C(=O)OC(C)C(=O)c2cc(C)c(C)cc2C)o1 (configuration not stated),n,n,n,n,n,n,x,x
COc1ncccc1-c1ccc2nncn2c1,x,x,x,x,x,n,x,x
COc1cc(SC)ccc1C(=O)Nc1ccc(Br)cn1,33.3,n,n,n,n,n,87.1,83.3
Cc1cnc(C(=O)OCC(=O)c2cc(C)n(C)c2C)cn1,n,n,n,n,n,n,x,x
COc1ccc(CCNC(=O)CCc2cc(OC)c(OC)c(OC)c2)cc1OC,n,n,n,n,n,n,x,x
Cc1c(CC(=O)N[C@H](C(=O)O)C(C)C)c(=O)oc2cc3c(cc12)CCC(C)(C)O3,27.4,n,n,n,n,n,34.6,14.2
CCCNC(=O)C1(C)CCCN(C(=O)c2cc3ccccc3s2)C1 (configuration not stated),x,x,x,x,x,n,x,x
CC(C)(C)c1nc2ccccc2c2nnc(SCC(=O)NCc3ccco3)n12,n,n,n,n,n,n,x,x
O=C(/C=C/c1cnc2ccccc2n1)NC12CC3CC(CC(C3)C1)C2,28.0,-71.3,n,n,n,n,43.6,32.0
CCc1nc2sc3c(c2c(=O)o1)CCCC3,n,n,n,n,n,n,x,x
SMILES,HSP90 inh,HSF1 inh,HSF-1 act,dFosB act,Platelet DG rel,MPTP inh,HSP90 inh confirm,luciferase ctr
O=C(NCCc1ccccc1)c1ccc([N+](=O)[O-])cc1,23.4,n,n,n,n,n,34.2,29.9
CCN1CCN(S(=O)(=O)c2ccc(Cl)c(C(=O)N(C)CCOc3ccc(Cl)cc3)c2)CC1,x,n,n,n,n,n,x,x
COc1ccc(-c2nc(-c3cccs3)no2)cc1,33.1,n,n,n,n,n,87.4,80.8
CCCCNC(=O)N1CCCC(C(=O)c2cc(C)c(OC)c(C)c2)C1 (configuration not stated),n,n,n,n,n,n,x,x
CC(=O)c1ccc(N2CCN(C(=O)Nc3ccc(Cl)cc3)CC2)cc1,n,n,n,n,n,n,x,x
CCC(=O)N/N=C/c1ccc(OS(=O)(=O)c2ccccc2)cc1,21.6,n,n,n,n,n,n,n
Cc1ccc(C(=O)Nc2ncc(C)s2)s1,28.6,n,69.8,n,n,n,50.0,39.9
CC(C)NC(=O)N[C@H]1CC[C@H](CC(=O)NCc2ccc(Oc3ccccc3)cc2)O[C@@H]1CO,x,x,x,x,x,n,x,x
CNc1nc(-c2ccccc2)c2sccc2n1,x,x,x,x,x,n,x,x
COCCCN1CCN(C2Cc3ccccc3Sc3ccc(Cl)cc32)CC1 (configuration not stated),n,n,n,n,n,n,x,x
Cc1ccsc1/C=N/Nc1cccc(C(=O)O)c1,64.8,-54.0,n,n,n,n,94.0,91.5
Cc1cc(C(=O)NCc2ccco2)c2ccccc2n1,n,n,n,n,n,n,x,x
CCOc1ccc(NC(=O)C2CCN(C(=O)C3CC(=O)N(c4ccc(C)cc4)C3)CC2)cc1 (configuration not stated),n,n,n,n,n,n,x,x
O=C(Oc1cc(Cl)cc(Cl)c1)c1cnc2n(c1=O)CCS2,n,n,n,n,n,n,x,x
COc1cccc(NC(=O)c2cc3ccccc3oc2=O)c1,28.2,n,u,n,n,n,64.5,71.7
CC(=O)c1cccc(NC(=O)C2Cc3c(-c4ccc5c(c4)OCO5)ccnc3O2)c1 (configuration not stated),x,x,x,x,x,n,x,x
CC(C)(C)C(C(=O)n1cccc1C#N)c1ccccc1 (configuration not stated),x,x,x,n,x,n,x,x
O=C(Nc1nnc(-c2ccc(F)cc2)s1)c1ccco1,50.5,n,n,n,n,n,n,n
CCOC(=O)c1c(CSc2ccccc2)n(C)c2ccc(O)cc12,n,n,n,n,n,n,x,x
Cc1c(/C(O)=C2\C(=O)C(=O)N(CCN(C)C)C2c2cccs2)cnn1-c1ccccc1 (configuration not stated),39.9,n,n,n,n,n,n,n
NS(=O)(=O)c1cccc(NC(=S)NC(=O)C23CC4CC(CC(C4)C2)C3)c1,n,n,n,n,n,n,x,x
Cc1ccc(NCC(=O)c2ccc(C)cc2)cc1,22.4,n,n,n,n,n,n,n
Cc1ccccc1NC1=C/C(=N\S(=O)(=O)c2cccs2)c2ccccc2C1=O,34.9,-94.5,n,n,n,n,90.5,n
CC(C)(C)n1nnnc1C(c1ccccc1F)N1CCN(C2CCCC2)CC1 (configuration not stated),22.5,n,n,n,n,n,n,n
CC(C)(C)C1CCc2onc(C(=O)NC3CCCC3)c2C1 (configuration not stated),n,n,n,n,n,n,x,x
CCc1nc2ccc(C(=O)NCc3ccc4c(c3)OCO4)cn2c1N(C)C(=O)Cc1ccccc1,x,x,x,x,x,n,x,x
CCOc1ccc2cc(C3CC(c4ccco4)=NN3S(C)(=O)=O)c(=O)[nH]c2c1 (configuration not stated),n,n,n,n,n,n,x,x
CCOC(=O)c1c(-c2ccccc2Cl)csc1NC(=O)c1cc(S(=O)(=O)N2CCOCC2)ccc1C,n,n,n,n,n,n,x,x
Cc1ccc(/C=N/Nc2cccc(C(=O)O)c2)s1,24.1,n,n,n,n,n,85.5,84.8
